In PubChem BioAssay (NCI):
Several values for one entry are separate records, joined by “and”; a condition that tells them apart may be missing. Equal entries are not always repeated. About 83,000 compounds went through this panel and 20% of them were active in at least one assay; those are over-represented in the sample as a whole.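 Single-dose data. Exposure time 48 hours. Values below 10 considered active.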 Activity calls are given as the source filed them.

Experiments:
Experiment in all cases: NCI-60 one-dose screen, 48 h (100 = growth as untreated, 0 = no growth, -100 = all killed)
[1] = system: SR leukemia
[2] = system: RPMI-8226 leukemia
[3] = system: OVCAR-8 ovarian
[4] = system: OVCAR-5 ovarian
[5] = system: OVCAR-4 ovarian
[6] = system: SK-OV-3 ovarian
[7] = system: IGROV1 ovarian
[8] = system: OVCAR-3 ovarian
[9] = system: HS 578T breast
[10] = system: NCI/ADR-RES ovarian

Measured: growth

COc1cccc2c1C(=O)c1c(O)c3c(c(O)c1C2=O)C[C@@](O)(C(=O)CO)C[C@@H]3OC1CC(N)C(O)C(C)O1 (stereo partly specified)
inactive: [1]; 0.0025 µM 81.5% | [2]; 0.0025 µM 101% | [2]; 2.5 µM 62.7% | [3]; 0.0025 µM 99.5% | [3]; 1 µM 36.6% | [3]; 2.5 µM 45% | [4]; 0.0025 µM 102% | [4]; 1 µM 84.4% | [4]; 2.5 µM 120% | [5]; 0.0025 µM 114% | [5]; 1 µM 68% | [5]; 2.5 µM 67.6% | [5]; 10 µM 14.1% | [6]; 0.0025 µM 95.6% | [6]; 1 µM 28.4% | [6]; 2.5 µM 43.4% | [6]; 10 µM 13.8% | [7]; 0.0025 µM 85.7% | [7]; 1 µM 19.9% | [7]; 2.5 µM 50% | [8]; 0.0025 µM 105% | [8]; 1 µM 81.8% | [8]; 10 µM 10.2% | [9]; 0.0025 µM 97.9% | [9]; 1 µM 70.8% | [9]; 2.5 µM 50% | [10]; 0.0025 µM 103% | [10]; 1 µM 104% | [10]; 2.5 µM 99%
active: [1]; 2.5 µM -29.1% | [1]; 10 µM -0.536% | [2]; 1 µM -15.7% | [2]; 10 µM -17.4% | [4]; 10 µM -59.3% | [7]; 10 µM -7.77% | [9]; 10 µM -68.2% | [10]; 10 µM 4.94%

CC1=CC(C)=Nc2ccc(Cl)cc2N1
inactive: [1]; 10 µM unless noted 91.1% | [2]; 10 µM 102% | [3]; 10 µM 102% | [4]; 10 µM 112% | [5]; 10 µM 110% | [6]; 10 µM 98.7% | [7]; 10 µM 103% | [8]; 10 µM 102% | [9]; 10 µM 104% | [10]; 10 µM 102%

Cc1cc(O)c(C(C)C)cc1Cl
inactive: [1]; 10 µM unless noted 103% | [2]; 10 µM 110% | [3]; 10 µM 104% | [4]; 10 µM 105% | [5]; 10 µM 109% | [6]; 10 µM 101% | [7]; 10 µM 112% | [8]; 10 µM 103% | [9]; 10 µM 99.5% | [10]; 10 µM 112%

COC(=O)C1C(O)C(C)C(O)C(C)C=C(C)C2=C3C(=C(C)C(=O)c4c(O)c(c(C)c(OC(C)=O)c43)NC(=O)C(C)=C/C=C\C(C)C(O)C(C)C1O)OCO2 (stereo unspecified)
inactive: [1]; 10 µM unless noted 138% | [2]; 10 µM 118% | [3]; 10 µM 114% | [4]; 10 µM 104% | [5]; 10 µM 108% | [6]; 10 µM 116% | [7]; 10 µM 163% | [8]; 10 µM 113% | [9]; 10 µM 116% | [10]; 10 µM 121%

CCCC1CCC(=C2C(=O)CCC2=O)O1 (stereo unspecified)
inactive: [1]; 10 µM unless noted 96.5% and 78.2% | [2]; 10 µM 119% and 113% | [3]; 10 µM 112% | [4]; 10 µM 96.8% and 97% | [5]; 10 µM 98.2% | [6]; 10 µM 104% and 110% | [7]; 10 µM 121% | [8]; 10 µM 101% and 94% | [9]; 10 µM 109% and 97.8% | [10]; 10 µM 108% and 106%

O=C1C=C(O)c2ccccc2C1=O.[Ag]
inactive: [1]; 10 µM unless noted 103% | [2]; 10 µM 104% | [3]; 10 µM 95.4% | [4]; 10 µM 115% | [5]; 10 µM 95.4% | [6]; 10 µM 137% | [7]; 10 µM 105% | [8]; 10 µM 117% | [9]; 10 µM 96.7% | [10]; 10 µM 109%

CCC(C)(C)c1cc(O)c(C(C)(C)CC)cc1O
inactive: [1]; 10 µM unless noted 45.1% | [2]; 10 µM 22.3% | [3]; 10 µM 65.9% | [4]; 10 µM 49.2% | [5]; 10 µM 28% | [6]; 10 µM 57.2% | [7]; 10 µM 64.8% | [8]; 10 µM 37.2% | [9]; 10 µM 31.9% | [10]; 10 µM 39.2%

Nc1ccc2cc3ccc(N)cc3nc2c1
104% (inactive) and -5.13% (active): [5]; 10 µM
88% (inactive) and -2.44% (active): [3]; 10 µM
inactive: [4]; 10 µM 84.9% and 26.6% | [6]; 10 µM 78.5% and 12.8% | [7]; 10 µM 111% and 19.1% | [8]; 10 µM 122% and 11.3% | [9]; 10 µM 123% and 23.6% | [10]; 10 µM 89.1% and 12.6%
106% (inactive) and 7.41% (active): [1]; 10 µM unless noted
77.5% (inactive) and 3.77% (active): [2]; 10 µM

NC(=O)SCC(=O)NNc1ccccc1
inactive: [1]; 10 µM unless noted 111% | [2]; 10 µM 105% | [3]; 10 µM 93.8% | [5]; 10 µM 104% | [6]; 10 µM 100% | [7]; 10 µM 103% | [8]; 10 µM 107% | [9]; 10 µM 100% | [10]; 10 µM 95.5%
